Measurements published in PubChem BioAssay (Tox21).
Inconclusive results are not listed. Entries that show only a call come without a potency. Activity calls are given as the source filed them. The call rests on the fitted dose curve; in most records, active means well fitted cell-killing curve with a large enough effect in the repeat runs; inconclusive means weak or mixed curves; inactive means flat fitted curve, though single readings scatter.

assay: qHTS assay to identify small molecule antagonists of the TGF-beta/Smad signaling pathway - cell viability counter screen (AID 1346824); conditions: SBE-bla HEK293T viability, CellTiter-Glo luminescence; series mostly up to 76.8 µM; viability change, negative = cytotoxic: at the top concentration; further: nearly all actives have a fitted effect of over 50% in size
Description: U.S. Tox21 Program National Center for Advancing Translational Sciences [NCATS] NIH Chemical Genomics Center [NCGC] U.S. Environmental Protection Agency [EPA] National Institutes of Environmental Health Sciences [NIEHS] National Toxicology Program [NTP] U.S. Food and Drug Administration [FDA] Tox21 Assay Overview: Transforming growth factor beta (TGF-beta) superfamily consists of a large number of structurally related dimeric proteins that act as hormones or local mediators in regulating a wide range of biological functions. This superfamily includes TGF-betas themselves, the bone morphogenetic proteins (BMPs) and the activins. These ligands induce oligomerization of serine/threonine receptor kinases and phosphorylate the cytoplasmic signaling molecules of Smad protein family. CellSensor SBE-bla HEK 293T cell line (Life Technologies, Carlsbad, CA), responsive to TGF-beta was used to screen Tox21 10K compound library for identification of agonists/antagonists of the Smad signaling pathway. This cell line contains a beta-lactamase reporter gene under control of the Smad binding element (SBE) stably integrated into HEK 293T cells. Also cytotoxicity of the compounds was tested in parallel by measuring the cell viability using CellTiter-Glo assay system in the same wells.
Tox21 Assay Protocol Summary: SBE-bla HEK 293T cells were dispensed at 4,000/well in 5 uL of assay medium into black wall/clear-bottom 1536-well plates using a Multidrop Combi (ThermoFisher Scientific, Waltham, MA) dispenser. After the assay plates were incubated at 37 C and 5% CO2 for an overnight, 23 nL of compounds dissolved in DMSO, positive controls or DMSO only was transferred to the assay plate by a Pintool station (Kalypsys, San Diego, CA). Compound transfer was followed by the addition of 1 uL of 0.25 ng/mL TGF-beta1 or assay buffer using two separate tips of Flying Reagent Dispenser (FRD, Aurora Discovery, San Diego, CA). The assay plates were incubated at 37 C and 5% CO2 for 5 hr. One uL of LiveBLAzer B/G FRET substrate (Life Technologies) was added using a Flying Reagent Dispenser (FRD, Aurora Discovery, San Diego, CA) and the plates were incubated at room temperature for 2 hr. Fluorescence intensity (405 nm excitation, 460 nm and 530 nm emissions) was measured using an Envision plate reader (PerkinElmer, Shelton, CT). For cytotoxicity read, 4 uL of CellTiter-Glo reagent (Promega Corporation, Madison, WI) was added to each well of the assay plates using FRD. After 30 min incubation at room temperature, the luminescence intensity was measured using ViewLux plate reader (PerkinElmer).

Row | SMILES | Potency | viability change, negative = cytotoxic
1 | O=C(NC(=O)c1c(F)cccc1F)Nc1cc(Cl)c(OC(F)(F)C(F)C(F)(F)F)cc1Cl (stereo not given) | inactive | –
2 | [N-]=[N+]=[N-] | inactive | –
3 | Nc1ccc(Oc2ccc(N)cc2)cc1 | inactive | –
4 | C=CCO | inactive | –
5 | CCC(C)(CC)c1cc(NC(=O)c2c(OC)cccc2OC)on1 | inactive | –
6 | O=Cc1cccc(Oc2ccccc2)c1 | inactive | –
7 | CCN(CC)CCO | inactive | –
8 | Clc1cccc(Cl)c1Cl | inactive | –
9 | Cn1cc(-c2ccccc2)c(=O)c(-c2cccc(C(F)(F)F)c2)c1 | inactive | –
10 | CCOC(=O)c1ccccc1C(=O)OCC | inactive | –
11 | Clc1ccccc1Cl | inactive | –
12 | C[C@]12CC[C@H]3[C@@H](CC[C@@]45O[C@@H]4C(O)=C(C#N)C[C@]35C)[C@@H]1CC[C@@H]2O | inactive | –
13 | O=[N+]([O-])c1ccc(Oc2ccc(Cl)cc2Cl)cc1 | inactive | –
14 | CON(C)C(=O)Nc1ccc(Cl)c(Cl)c1 | inactive | –
15 | Nc1ccc(Br)cc1 | inactive | –
16 | O=c1[nH]c(=O)[nH]c(=O)[nH]1 | inactive | –
17 | CCOP(OCC)OCC | inactive | –
18 | Nc1c(Cl)c(Cl)nc(C(=O)O)c1Cl | inactive | –
19 | Oc1ccccc1Cl | inactive | –
20 | O=[N+]([O-])c1ccc([As](=O)(O)O)cc1 | inactive | –

Row | SMILES | Potency | viability change, negative = cytotoxic
21 | C1CC2OC2CC1C1CO1 (stereo not given) | inactive | –
22 | O=C1CCCN1 | inactive | –
23 | Nc1ccc(Cc2ccc(N)cc2)cc1 | inactive | –
24 | CC(NC(C)(C)C)C(=O)c1cccc(Cl)c1 (stereo not given) | inactive | –
25 | CC(C)NC(=O)N1CC(=O)N(c2cc(Cl)cc(Cl)c2)C1=O | inactive | –
26 | O=C(O)c1ccccn1 | inactive | –
27 | CCC12COCN1COC2 | inactive | –
28 | Clc1ccc(Cl)cc1 | inactive | –
29 | CCCCCOC(=O)c1ccccc1C(=O)OCCCCC | inactive | –
30 | CCCN(CCC)N=O | inactive | –
31 | c1ccc2c(c1)oc1ccccc12 | inactive | –
32 | Cc1ccccc1O | inactive | –
33 | O=c1n(Cl)c(=O)n(Cl)c(=O)n1Cl | – | -4.05% [at 35.3 µM] (inactive)
34 | Nc1ccccc1C(=O)O | inactive | –
35 | CCC[N+](=O)[O-] | inactive | –
36 | NCC(O)c1ccc(O)cc1 (stereo not given) | inactive | –
37 | C#CC(C)(C)NC(=O)c1cc(Cl)cc(Cl)c1 | inactive | –
38 | CCNc1nc(NC(C)C)nc(SC)n1 | inactive | –
39 | OC(O)C(Cl)(Cl)Cl | inactive | –
40 | COC(=O)c1ccccc1N | inactive | –
